This passage reports growth results from PubChem BioAssay (NCI).

Some test systems named below: SK-MEL-2 melanoma; EKVX NSCLC; SN12C renal; UO-31 renal; TK-10 renal; ACHN renal; CAKI-1 renal; CCRF-CEM leukemia; MOLT-4 leukemia; A498 renal.
Common to all, as to assay: NCI-60 one-dose screen, 48 h (100 = growth as untreated, 0 = no growth, -100 = all killed)
Common to all, as to conditions: 10 µM unless noted

Structures are written as SMILES. This is part of a sample that, as a whole, favours compounds with a hit. Of some 83,000 tested, about 20% had one in any assay.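 Treatment: one concentration, 48 hours, 96-well format. Scoring: percent growth, with anything below 10 considered active.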 A number with no mark means an inactive call. Activity calls are given as the source filed them.

In the case of `CN1C(=O)N(C)C2C1NN=c1s/c(=C\c3cccnc3)c(=O)n12` (stereo not given), the growth is 97.3% with SK-MEL-2 melanoma; 89.6% in the assay with EKVX NSCLC; 93.5% with SN12C renal; 66.5% in the assay with UO-31 renal; 109% in the assay on TK-10 renal; 92.3% with ACHN renal. For the same molecule, the growth in the assay on CAKI-1 renal was 57.6%; with CCRF-CEM leukemia, 79.8%; in the assay on MOLT-4 leukemia it was 88.7%.

On to `C=C1CCC2C3(C)COC(c4ccc(N(C)C)cc4)OC3CCC2(C)C1C/C=C1/C(=O)OCC1O` (stereo not given), for which the growth in the assay on SK-MEL-2 melanoma is 45.1%; with EKVX NSCLC, 85.7%; with SN12C renal it was 44.9%; in the assay on UO-31 renal, 54.2%; in the assay with TK-10 renal it was 94.3%; with ACHN renal, 79.3%. Further, the growth was 109% in the assay on A498 renal, -41.6% (active) with CCRF-CEM leukemia and 37.7% in the assay with MOLT-4 leukemia.

On to `COc1ccc(Nc2nn3c(-c4ccccc4)cc(-c4ccccc4)nc3c2C(N)=O)c(OC)c1`, for which the growth is 70.1% in the assay on SK-MEL-2 melanoma; 67.7% in the assay on EKVX NSCLC; 46.4% in the assay with SN12C renal; 86.9% in the assay on UO-31 renal; 29.7% with TK-10 renal; 67% in the assay on ACHN renal. In addition, the growth in the assay with CAKI-1 renal is 77.4%; in the assay on CCRF-CEM leukemia, 73.2%; in the assay on MOLT-4 leukemia it was 72.3%.

As for `COc1ccc2c(c1)[nH]c(=O)c1c3cc(C)c(C)cc3cn21`, the growth was -4.76% (active) in the assay with SK-MEL-2 melanoma; 35.4% in the assay on EKVX NSCLC; -43.6% (active) in the assay with SN12C renal; -31.4% (active) in the assay with UO-31 renal; -34% (active) in the assay on TK-10 renal; 17.5% with ACHN renal. Also, the growth in the assay on A498 renal was 42%; in the assay on CCRF-CEM leukemia, -68.1% (active); in the assay with MOLT-4 leukemia it was -10.9% (active).

With `COc1cccc(/C=C2\Oc3cc(OCCCN4CCCC4)ccc3C2=O)c1`, the growth is 107% in the assay with SK-MEL-2 melanoma; 85.3% in the assay on EKVX NSCLC; 85.2% in the assay with SN12C renal; 58.2% in the assay on UO-31 renal; 93.3% in the assay on TK-10 renal; 93% with ACHN renal. For the same molecule, the figures for the growth in the assay on CAKI-1 renal, in the assay with CCRF-CEM leukemia and in the assay on MOLT-4 leukemia were 85.5%, 1.85% (active) and 59.5%, respectively.

Consider `CCOC(=O)C1C(=O)C=C(c2ccc(OC)cc2)CC1c1sc(N(C)Cc2ccccc2)nc1Cl` (stereo not given), for which the growth in the assay with SK-MEL-2 melanoma was 74.3%; in the assay with EKVX NSCLC, 82.4%; in the assay with SN12C renal it was 79.8%; with UO-31 renal it was 54.2%; in the assay on TK-10 renal it was 93.7%; in the assay on ACHN renal, 73.8%. Moreover, the growth in the assay on CAKI-1 renal is 76.7%; with CCRF-CEM leukemia it was 86.5%; in the assay on MOLT-4 leukemia, 61.5%.

For `NC1=NC(SCc2ccccc2CCl)c2ncn(Cc3ccccc3CCl)c2N1` (stereo not given), the growth was -4.24% (active) with SK-MEL-2 melanoma; 77.9% in the assay on EKVX NSCLC; 37.8% in the assay on SN12C renal; 61.3% in the assay with UO-31 renal; 56.2% in the assay with TK-10 renal; 31.8% with ACHN renal. Moreover, the growth in the assay with CAKI-1 renal is 32.4%; in the assay on CCRF-CEM leukemia, 7.36% (active); in the assay with MOLT-4 leukemia, 14.5%.

As for `CC(C)(C)n1cc(-c2ccnc(NCCCNS(=O)(=O)c3ccccc3)c2)c(-c2cccc(O)c2)n1`, the growth in the assay with SK-MEL-2 melanoma is 60.1%; with EKVX NSCLC, 57.3%; in the assay with SN12C renal, 52.8%; with UO-31 renal it was 55.7%; in the assay on TK-10 renal it was 89.7%; with ACHN renal, 45.6%. The values for the growth in the assay on CAKI-1 renal, with CCRF-CEM leukemia and in the assay with MOLT-4 leukemia were 52.9%, 35.1% and 32.1%, respectively.

With `COc1cc(-c2nc(N=Nc3c(O)[nH]c4ccc(Br)cc34)[nH]c(=O)c2C#N)cc(OC)c1OC`, the growth in the assay on SK-MEL-2 melanoma was 102%; in the assay on EKVX NSCLC, 100%; with SN12C renal, 97.4%; with UO-31 renal, 90%; in the assay with TK-10 renal, 111%; in the assay with ACHN renal, 101%. Also, the growth with CAKI-1 renal was 91.1%; in the assay with CCRF-CEM leukemia, 94.5%; with MOLT-4 leukemia, 96.2%.

Turning to `COc1cc(/C=C/C(=O)c2ccc(Nc3ncnc4cc(OC)c(OC)cc34)cc2)cc(OC)c1`, the growth with SK-MEL-2 melanoma is 105%; with EKVX NSCLC, 101%; with SN12C renal, 91.1%; in the assay on UO-31 renal it was 94.4%; with TK-10 renal, 104%; in the assay on ACHN renal, 102%. Also, the figures for the growth in the assay on CAKI-1 renal, with CCRF-CEM leukemia and in the assay on MOLT-4 leukemia were 97.6%, 63.2% and 53.8%, respectively.

In the case of `CCCCCCCCCCCCCCCCCCNC(=O)[C@H]1CSC(c2ccc(OC)cc2O)N1` (stereo not given in full), the growth in the assay with SK-MEL-2 melanoma was 75.6%; in the assay on EKVX NSCLC, 102%; in the assay with SN12C renal, 14.3%; with UO-31 renal, 53.5%; with TK-10 renal, 94.7%; with ACHN renal, 88.1%. The growth is 89.8% in the assay on CAKI-1 renal, 6.93% (active) in the assay on CCRF-CEM leukemia and 17.3% in the assay with MOLT-4 leukemia.

In the case of `N[C@H]1CN(C(=O)c2cc3cc(Br)c(F)c(F)c3[nH]2)C[C@@H]1O`, the growth in the assay with SK-MEL-2 melanoma is 102%; in the assay with EKVX NSCLC, 92.8%; in the assay on SN12C renal it was 95.7%; with UO-31 renal it was 67.2%; in the assay on TK-10 renal, 107%; with ACHN renal, 102%. The values for the growth in the assay with CAKI-1 renal, in the assay on CCRF-CEM leukemia and in the assay with MOLT-4 leukemia were 79.4%, 97.2% and 98.1%, respectively.

Take `O=C1Nc2ccc(Cl)cc2C12Nc1cc(Cl)ccc1S2` (stereo not given): the growth in the assay with SK-MEL-2 melanoma was 105%; in the assay on EKVX NSCLC, 73.3%; with SN12C renal it was 90.1%; with UO-31 renal, 57.4%; in the assay with TK-10 renal, 111%; in the assay on ACHN renal, 104%. The growth was 112% in the assay on CAKI-1 renal, 97.3% in the assay on CCRF-CEM leukemia and 38.3% in the assay with MOLT-4 leukemia.

For `CCN(CC)CCC(CNc1c2ccc(Cl)cc2nc2ccc(OC)cc12)c1ccccc1` (stereo not given), the growth was -71.2% (active) in the assay with SK-MEL-2 melanoma; 52.1% in the assay with EKVX NSCLC; 16.8% in the assay with SN12C renal; -95.2% (active) in the assay with UO-31 renal; -11% (active) in the assay with TK-10 renal; -95% (active) in the assay with ACHN renal. The growth in the assay on CAKI-1 renal is -40.5% (active); in the assay with CCRF-CEM leukemia, 0.732% (active); in the assay on MOLT-4 leukemia, -7.09% (active).

Turning to `CN(C)c1ncnc2c1ccn2C1OC(CO)C(O)C1O` (stereo not given), the growth in the assay with SK-MEL-2 melanoma is 54.9%; with EKVX NSCLC it was 60.5%; with SN12C renal, 17.8%; in the assay on UO-31 renal, 24.8%; with TK-10 renal it was 40.9%; in the assay on ACHN renal, 32.3%. For the same molecule, the growth was 34.7% with CAKI-1 renal, 10.7% with CCRF-CEM leukemia and 9% (active) with MOLT-4 leukemia.
